Source: the supplement of paper PMC7866885, “A novel bicyclic 2,4-diaminopyrimidine inhibitor of Streptococcus suis dihydrofolate reductase” (PeerJ, 2021)
± gives the standard deviation.

Tested on: Streptococcus suis P1/7
Experiment: percent growth relative to DMSO control; higher = less growth inhibition
Details: 10 µM; incubation time 18 h
Method: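 CLSI broth microdilution: 5x10^4 CFU of Streptococcus suis (strain P1/7 or HE06) incubated with 10 µM Pathogen Box compound in cation-adjusted Mueller Hinton broth, 37 °C, 5% CO2, 18 h. Growth read as OD600 and expressed as percent of the DMSO-treated control (100%); mean ± SD of three independent experiments.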

Structure (SMILES)	percent growth [%]
CC(C)C(C(=O)Nc1ccc(S(=O)(=O)N(C)C)cc1)c1ccc(Cl)cc1 (centres undefined)	86 ± 22
COc1ccc(C2(C(=O)Nc3ccc(Br)cc3)CCCC2)cc1	92.5 ± 15
FC(F)(F)c1cnc(Sc2nnc(-c3ccncc3)o2)c(Cl)c1	67.2 ± 20
COC(=O)c1cccc2oc(-c3cccc(OC)c3NC(=O)c3cc(-c4ccccc4)on3)nc12	66 ± 18
O=C(Nc1ccc2c(c1)B(O)OC2)c1ccccc1C(F)(F)F	88 ± 14
O=C(NC1CCN(c2ccnc3ccccc23)C1)c1cccc(C(F)(F)F)c1 (centres undefined)	81.5 ± 25
CCOc1ccccc1NC(C)C(=O)Nc1cc(C(F)(F)F)ccc1N1CCOCC1 (centres undefined)	109 ± 31
O=C(COc1cccc(F)c1)Nc1nc(-c2ccccn2)cs1	3.07 ± 5.3
Cc1nc(-c2ccccn2)nc(N(C)CCc2ccccc2)c1Cl	-0.0636 ± 0.11
O=C(NCc1ccoc1)N1CCN(Cc2ccc3c(c2)OCO3)CC1	78.3 ± 6.3
COc1ccccc1C(C)NCC(=O)Nc1cc(C(F)(F)F)ccc1Cl (centres undefined)	112 ± 23
COc1cc(NC(=O)Cc2nn(C)c(=O)c3ccccc23)ccc1Cl	108 ± 46
O=C(Nc1ccccc1-c1nc2c(C(=O)O)cccc2o1)c1ccccc1	68.3 ± 5.7
COc1ccc(N(CCc2cccc(C)n2)C(=O)C2CCCCC2)cc1	105 ± 28
O=C(NC1CC1)c1ccc(N2CCOc3ccc(Cl)cc32)s1	85.5 ± 14
CC(C)n1ncc2c(C(=O)NCC(c3cccs3)N3CCOCC3)cc(-c3ccccc3)nc21 (centres undefined)	106 ± 36
O=C(c1ccc(NCCO)cc1)C1C[C@H]1c1ccc(Cl)cc1 (some centres undefined)	67 ± 24
Nc1nccc2ccc(Oc3ccncc3)cc12	84.2 ± 8.7
CC(C)(CN)c1nc(-c2ccc(Cl)c(O)c2)c(-c2ccnc(N)n2)[nH]1	79.2 ± 20
NC(=O)c1cc(-c2ccsc2)ccc1OCCOc1ccccc1	120 ± 58

Structure (SMILES)	percent growth [%]
Nc1nc(N)c2c3c(sc2n1)CN(Cc1ccccc1)CC3	87.8 ± 9.9
CCc1ccccc1-n1c(C)cn2c3c(=O)n(C(C(=O)OC)C(C)C)c(=O)n(C)c3nc12 (centres undefined)	101 ± 14
CCNC(=O)C(C)Nc1nc(-c2cccnc2)nc2sc(C)c(C)c12 (centres undefined)	64.5 ± 34
CO[C@H]1/C=C/O[C@@]2(C)Oc3c(C)c(O)c4c(O)c(/c(=C/NN5CCN(C)CC5)c(O)c4c3C2=O)=N\C(=O)/C(C)=C\C=C/[C@H](C)[C@H](O)[C@@H](C)[C@@H](O)[C@@H](C)[C@H](OC(C)=O)[C@@H]1C	1.07 ± 0.94
CNC(=O)c1cc(S(=O)(=O)N2CCN(c3ccccn3)CC2)cs1	129 ± 58
CN1CCN(c2nccc3nc(-c4ccc(F)c(F)c4)[nH]c23)CC1	68.8 ± 13
c1coc(CNc2nc(N3CCCCC3)nc3ccccc23)c1	89 ± 32
O=C(C1CCN(c2cc(-n3cccc3)ncn2)CC1)N1CCc2ccccc2C1	59.5 ± 45
CC[C@@H]([C@H](C)O)n1ncn(-c2ccc(N3CCN(c4ccc(OC[C@@H]5CO[C@@](Cn6cncn6)(c6ccc(F)cc6F)C5)cc4)CC3)cc2)c1=O	77.5 ± 0.79
COc1ccc(-c2cc(NC(=O)c3ccc(F)cc3Cl)ccc2OC)cc1	96 ± 31
O=C1Nc2ccc(Br)cc2C12NCCc1c2[nH]c2ccccc12 (centres undefined)	112 ± 38
COc1ccc(-c2nc(-c3cccc(NC(=O)Cc4ccc(F)cc4)c3)no2)cc1OC	102 ± 57
COc1cc(OC)cc(C(=O)NCC2Cc3cc(Cl)cc(-c4ccncc4)c3O2)c1 (centres undefined)	65.4 ± 25
CNC(=O)C1Cc2ccccc2N1C(=O)Cc1ccc(F)cc1 (centres undefined)	94.5 ± 32
Cc1ncc(-c2ccnc(Nc3ccc(S(C)(=O)=O)cc3)n2)n1C(C)C	150 ± 100
CNCCC(Oc1ccc(C(F)(F)F)cc1)c1ccccc1 (centres undefined)	98.5 ± 39
Cc1ccc(-c2cc(C(=O)Nc3cccnc3)c3cc(Br)ccc3n2)cc1	69.7 ± 1.4
CC(=O)Oc1ccccc1C(=O)Nc1ncc([N+](=O)[O-])s1	35.5 ± 5.8
CC1CCCCN1C(=O)NCCc1coc(-c2ccc(F)cc2)n1 (centres undefined)	120 ± 87
